Consider 22 compounds from PubChem BioAssay AID493185 (National Center for Advancing Translational Sciences (NCATS), 2011).

Calls of active or inactive are those of the source. Entries that show only a call come without a potency. The call rests on the fitted dose curve; in most records, active means well fitted activation curve with a large enough effect; inconclusive means small, poorly fitted or top-dose-only effect; inactive means no such curve, though single readings can be large or run the other way.
Potency means the concentration at half of the fitted maximal effect.

The experiment can be described thus: Counterscreen for Identifying a Potential Treatment of Ataxia-Telangiectasia: Hit Validation. As to conditions: cell-free AlphaLISA/AlphaScreen artifact counterscreen, PBS only, no cells; series mostly up to 76.9 µM. An outline of the steps: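 Without cells, compounds at up to 76.7 uM final were combined with premixed anti-pKAP1/anti-KAP1 AlphaLISA bead reagents, protease inhibitors and lysis buffer; signal read after 6 hr at 25C to flag assay-platform artifacts.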
As to `Cc1oc2c(c(C)cc3oc(=O)c(CC(=O)NCC(=O)NCC(=O)O)c(C)c32)c1C`, the Potency result is “inactive”. Take `COc1ccc(-c2nn(-c3ccccc3)cc2/C=C/C(=O)O)cc1[N+](=O)[O-]`: the Potency entry is “inactive”.

Regarding `Cn1cc(S(=O)(=O)Nc2ccc(OC(F)(F)F)cc2)c(=O)n(C)c1=O`, the Potency result was “inactive”. As to `COC(=O)c1ccc2[nH]c3cccc(/C(=C/c4ccccc4)c4ccccc4)c3c2c1`, the Potency result is “inactive”. Regarding `NC(=O)C1CCN(Cc2nc3cc(C(F)(F)F)ccc3c(=O)[nH]2)CC1`, the Potency entry is “inactive”. With `O=C(CNCc1cccs1)Nc1cc(S(=O)(=O)N2CCCC2)ccc1Cl`, the Potency entry was “inactive”. On to `CCN(CC)c1ccc2c(Cl)c(Br)c(=O)oc2c1`, for which the Potency entry is “inactive”. Next, `CC(C)(CO)NC(=O)c1ccc2c(c1)C(=O)c1ccccc1-2`: “inactive”; `O=C(CSc1nnc(CNC(=O)c2ccccc2)o1)NCCc1ccccc1`: “inactive”; `CCCc1nn(C)c(C(=O)Nc2ccc(C(C)(C)C)cc2)c1Cl`: “inactive”. `COC(=O)c1cccc2c1-c1ccccc1/C2=N\NC(N)=O`: the Potency result is “inactive”. Take `CC(C)(C)NC(=O)c1cccc2c1-c1ccccc1C2=O`: the Potency entry was “inactive”. Consider `C=C(C)n1c(=O)n(Cc2ccccc2C)c2ccccc21`, for which the Potency result was “inactive”. For the compound `CNC(=S)N(CCc1c(C)[nH]c2ccc(Cl)cc12)Cc1cccnc1`, the Potency entry was “inactive”. In the case of `C=C1CCC[C@]2(C)C[C@H]3OC(=O)C(CN4CCCCC4CO)[C@H]3CC12` (some centres not stated), the Potency entry is “inactive”.

Take `CS(=O)(=O)c1ccc(-c2csc(-c3cccnc3)n2)cc1`: the Potency entry was “inactive”. For `NCC(=O)c1cccc2ccc[n+]([O-])c12`, the Potency result was “inactive”. Take `COc1ccc(CNC(=O)COc2cccnc2[N+](=O)[O-])cc1OC`: the Potency entry was “inactive”. For `CC(C)CNS(=O)(=O)c1cc(C(=O)O)c(Cl)cc1Cl`, the Potency entry is “inactive”.

Take `COc1ccc(-c2nc3n(c2C)Cc2ccccc2-3)cc1`: the Potency was 32.8 µM (active). With `CCS(=O)(=O)N1Cc2ccccc2CC1C(=O)Nc1cccc(OC)c1` (configuration not stated), the Potency result was “inactive”. Regarding `Cc1ccccc1S(=O)(=O)Oc1ccc2ccc(O)cc2c1`, the Potency result was “inactive”.
